# Laboratory results taken from PubChem BioAssay (EPA / NIEHS).
# Several values for one entry are separate records, joined by “and”; a condition that tells them apart may be missing. Equal values may be shown once. Activity calls are given as the source filed them. The calls were made as follows: active = hit-call score of the fitted dose curve at least 0.9, where 1 is the maximum; inactive = score below 0.9.
# Test: CCTE_Shafer_MEA_dev_spike_duration_mean: CCTE's Neural Network Formation Assay for Mean Spike Duration, Shafer Lab (AID 2284051);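 as to AC50: potency for a decrease in mean network spike duration versus DMSO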
# Description: CCTE_Shafer_MEA_dev assay is conducted using Axion Biosystems 48 well microelectrode array (MEA) plates and Maestro recording system. Each well of the MEA plate contains a grid of 16 microelectrodes embedded in the culture surface. Electrically active cells, such as neurons, can be cultured over the electrodes, and electrical activity in these cells can be recorded extracellularly. The spontaneous firing of neurons is captured from each electrode on a microsecond timescale providing both temporally and spatially precise data. […] The CCTE_Shafer_MEA_dev assay uses primary cultures of rat cortical neurons. Recordings are made on days post-plating 5, 7, 9 and 12. As these cultures mature over time, neural networks develop functional activity and form cohesive networks in which electrical activity can be highly coordinated. CCTE_Shafer_MEA_dev_spike_duration_mean is 1 of 19 assay components of the CCTE_Shafer_MEA_dev assay. It measures the average duration of network spikes (temporally-clustered groups of action potential firing across multiple electrodes) during a recording in a microelectrode array (MEA) using Axion Biosystems Maestro 768 channel amplifier with the AxIS adaptive spike detector. To collapse across multiple recordings made on days post-plating 5, 7, 9 and 12, the trapezoidal area-under-the-curve of the component is calculated.Data from the assay component CCTE_Shafer_MEA_dev_spike_duration_mean was analyzed into 1 assay endpoint. This assay endpoint, CCTE_Shafer_MEA_dev_spike_duration_mean, was analyzed in the negative analysis fitting direction relative to DMSO as the negative control and baseline of activity. Using a type of functional reporter, gain or loss-of-signal activity can be used to understand electrical activity.
# On the day prior to culture, each well was coated thoroughly with 150 uL of 0.05% polyethyleneimine (PEI, Sigma Cat P3143) in 50 mM HEPES (Sigma Cat H7523) at a pH of 8. The plate was incubated at 37C for one hour. PEI was rinsed out with 500 uL of sterile water three times. Plates were stored at 4C until the day of culture. This culture was plated at a seeding density of 1.5 x 10^5 cells/well on a 48-well MEA plate, prepared as described above. Cells were administered via a 25 uL media/laminin ([…]; Sigma Cat L2020-1MG) drop directly onto the microelectrode array, as adding the cells with the laminin results in better attachment than pre-coating with laminin. After 2 hours, an additional 475 uL of cortical media was added and the cells returned to the incubator. Exposure starts at day 0 of plating and is continued over twelve days of network development until the experiment is terminated. Cells are fed with fresh medium on DIV 5 and 9, following the recordings on those days. The entire volume of media in the well is exchanged and any vehicle or compound treatment is renewed. Complete details are found in OP-NHEERL/ISTD/SBB/TJS/2015-03-r0 (available on request, email shafer.tim@epa.gov). Measurement of the electrical activity is non-invasive, and recordings can be made from the same plate over multiple different days of the culture. In cortical neurons, this allows for the measurement of extracellular action potentials over the period during which networks form in the MEA plate.
Structure (SMILES),outcome,AC50
CN1CCC[C@H]1c1cccnc1,inactive,
c1ccc2c(c1)Cc1ccccc1-2,inactive,
c1ccc2cc3c(ccc4ccccc43)cc2c1,inactive,
C=C(C)C(=O)OCCC(F)(F)C(F)(F)C(F)(F)C(F)(F)C(F)(F)C(F)(F)F,inactive,
CC1=C(/C=C/C(C)=C/C=C/C(C)=C/C(=O)O)C(C)(C)CCC1,,10.1 µM (active)
CC#C[C@]1(O)CC[C@H]2[C@@H]3CCC4=CC(=O)CCC4=C3[C@@H](c3ccc(N(C)C)cc3)C[C@@]21C,,4.55 µM (active) and 21.8 µM (active)
c1ccc2c(c1)ccc1ccccc12,inactive,
OCCC(F)(F)C(F)(F)C(F)(F)C(F)(F)C(F)(F)C(F)(F)F,inactive,
OCCC(F)(F)C(F)(F)C(F)(F)C(F)(F)C(F)(F)C(F)(F)C(F)(F)C(F)(F)F,inactive,
CC(O)CO (stereo not given),inactive,
